# In PubChem BioAssay (NCI):
# The panel holds about 83,000 compounds, 20% with a hit somewhere; the sample as a whole holds those more often.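 Testing used 96-well plates and a 48-hour single-concentration exposure. Example: -40 means 40% of the starting cells died.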 A number with no mark means an inactive call. The source made the active and inactive calls. The calls were made as follows: active = growth percent below 10; inactive = the rest.
# Assays:
# Assay in all cases: NCI-60 one-dose screen, 48 h (100 = growth as untreated, 0 = no growth, -100 = all killed)
# Details in all cases: 10 µM unless noted
# SK-MEL-2 melanoma = system: SK-MEL-2 melanoma
# EKVX NSCLC = system: EKVX NSCLC
# SN12C renal = system: SN12C renal
# UO-31 renal = system: UO-31 renal
# TK-10 renal = system: TK-10 renal
# ACHN renal = system: ACHN renal
# A498 renal = system: A498 renal
# CCRF-CEM leukemia = system: CCRF-CEM leukemia
# MOLT-4 leukemia = system: MOLT-4 leukemia
# SR leukemia = system: SR leukemia
# RPMI-8226 leukemia = system: RPMI-8226 leukemia
# OVCAR-8 ovarian = system: OVCAR-8 ovarian
# OVCAR-5 ovarian = system: OVCAR-5 ovarian
# OVCAR-4 ovarian = system: OVCAR-4 ovarian
# SK-OV-3 ovarian = system: SK-OV-3 ovarian
# IGROV1 ovarian = system: IGROV1 ovarian
# OVCAR-3 ovarian = system: OVCAR-3 ovarian
# HS 578T breast = system: HS 578T breast
# NCI/ADR-RES ovarian = system: NCI/ADR-RES ovarian
# CAKI-1 renal = system: CAKI-1 renal
SMILES,growth (SK-MEL-2 melanoma),growth (EKVX NSCLC),growth (SN12C renal),growth (UO-31 renal),growth (TK-10 renal),growth (ACHN renal),growth (A498 renal),growth (CCRF-CEM leukemia),growth (MOLT-4 leukemia),growth (SR leukemia),growth (RPMI-8226 leukemia),growth (OVCAR-8 ovarian),growth (OVCAR-5 ovarian),growth (OVCAR-4 ovarian),growth (SK-OV-3 ovarian),growth (IGROV1 ovarian),growth (OVCAR-3 ovarian),growth (HS 578T breast),growth (NCI/ADR-RES ovarian),growth (CAKI-1 renal)
COc1cccc(/C=C(/C)c2ccc3cccc(OC)c3[o+]2)c1O,106%,89.6%,97.3%,88.8%,116%,95.4%,84%,104%,92%,92.1%,93.1%,100%,104%,98%,107%,94.5%,114%,101%,107%,–
NC(N)=Nc1ccc(Oc2cccc(NC(N)=Nc3ccc(I)cc3F)c2)cn1,86.8%,63%,39.4%,83.8%,71.3%,94.9%,49%,43.2%,42.8%,7.24% (active),34.1%,77.6%,49%,66.6%,67.2%,39.7%,41.7%,53.3%,95.2%,–
CN1CCN(Cc2ccc(NC(=O)c3cncc(C#Cc4cnc5ccc(OCC6(C)COC6)nn45)c3)cc2C(F)(F)F)CC1,-75.7% (active),-83.3% (active),-76.2% (active),-91.8% (active),-73.7% (active),-96.1% (active),-97.7% (active),1.98% (active),1.9% (active),-13.9% (active),-17.7% (active),-15.3% (active),-73.2% (active),-54.7% (active),-90.8% (active),-63.8% (active),-74.5% (active),-50.2% (active),-58.1% (active),–
COc1c(N2CC3CCCNC3C2)c(F)cc2c(=O)c(C(=O)N/N=C/c3c[nH]c4ccccc34)cn(C3CC3)c12 (stereo unspecified),110%,105%,95.7%,77.2%,137%,99.8%,118%,71.2%,74.1%,-12.2% (active),78.2%,99%,116%,106%,130%,97.9%,103%,110%,104%,–
COc1cc(/C=C2\C(=O)Nc3ccccc32)ccc1OCc1ccc(Cl)cc1,105%,95.3%,103%,81.3%,136%,92.7%,115%,94.9%,93.9%,93.8%,97.5%,102%,101%,99.1%,111%,102%,106%,105%,100%,–
CC(C)(C)c1ccc(C(=O)Nc2nc3ccc(O)cc3s2)cc1,71.4%,47.5%,53.5%,25.5%,74.9%,39%,48.7%,41.9%,33%,24.7%,22.1%,30.6%,69.6%,46.3%,78.6%,47.7%,57.6%,77.3%,40.9%,–
Cc1[nH]c(C(=O)Nc2ccccc2OCc2cccc(C(=O)N3CCC[C@@H](N)C3)c2)c(Cl)c1Cl,-74.1% (active),-93.4% (active),-79.4% (active),-89.5% (active),-90.2% (active),-96.4% (active),56.2%,-26.6% (active),-55.2% (active),-46.2% (active),-38.5% (active),-45.2% (active),-87.3% (active),-77.4% (active),-59.3% (active),-73.5% (active),-87.4% (active),-50.9% (active),-68.8% (active),–
COc1ccc2c(c1)c(CC(=O)[Se]CC(=O)O)c(C)n2C(=O)c1ccc(Cl)cc1,102%,103%,58.5%,94.4%,104%,103%,69.3%,94.6%,99.8%,101%,98.4%,101%,104%,103%,116%,74.5%,113%,85.8%,103%,–
CC1=NC2=NN3C(=NN2C(c2ccccc2)=C1)N=NC(c1ccc(Br)cc1)=C3c1ccc(Br)cc1,103%,96%,101%,80.1%,128%,99.3%,98.7%,106%,99.8%,102%,111%,–,104%,108%,116%,99.3%,114%,105%,119%,–
CC(c1ccccc1)N1CSc2nc3ncncc3n2C1 (stereo unspecified),57.2%,84.8%,68.8%,47.6%,42.6%,45.2%,85.8%,23.1%,18.2%,–,26.4%,–,39.7%,27.1%,24.8%,45.5%,33.1%,64.2%,26.7%,–
CCCn1cnc2c(c1=N)C(c1ccc(F)cc1)c1sc3c(CC)cccc3c1O2 (stereo unspecified),49.4%,33.4%,20.6%,27%,61.3%,–,-25.7% (active),8.39% (active),9.49% (active),1.23% (active),4.79% (active),26.2%,23.3%,26.6%,40.3%,10.2%,-10.2% (active),16.5%,-13.9% (active),20.7%
COc1ccc(NC(=O)Nc2ccc3c(ccn3C(=O)c3cccc(F)c3)c2)cc1,94.5%,88%,50.7%,94.1%,103%,–,88.7%,56.3%,73.2%,42.7%,78.9%,89.1%,62.3%,48.1%,106%,69.1%,13.5%,31.6%,65.5%,90.1%
COc1cc(/C=C2\C(=O)Nc3ccccc32)ccc1OCc1ccc(F)cc1,107%,97.7%,100%,84.7%,130%,102%,89.2%,–,96.8%,90.1%,107%,102%,107%,103%,114%,101%,117%,115%,102%,–
COc1ccc2c(c1)c(CC(=O)[Se]CCC#N)c(C)n2C(=O)c1ccc(Cl)cc1,9.95% (active),-82.5% (active),-82.6% (active),-21.7% (active),-74.7% (active),5.57% (active),-42.9% (active),5.22% (active),0.134% (active),–,50.9%,6.32% (active),29%,31.6%,22.3%,-55.6% (active),-30.7% (active),-14.2% (active),-1.67% (active),–
COc1ccc(COc2ccc(/C=C3\C(=O)Nc4ccccc43)cc2OC)cc1,108%,99.8%,99.6%,80.4%,113%,92.4%,110%,104%,102%,102%,104%,101%,99.9%,–,119%,107%,115%,105%,106%,–
CS(=O)(=O)Nc1cc(-c2ccc3ncc(C#N)c(Nc4cccc(Cl)c4F)c3c2)cnc1Cl,-71.3% (active),-5.3% (active),16.1%,-16.1% (active),-31% (active),12.7%,–,2.5% (active),-11.1% (active),1.4% (active),-36.9% (active),10.6%,21.2%,–,-18.2% (active),-43.8% (active),-12.8% (active),-26.6% (active),33.7%,–
COc1ccc(C(=O)c2c(N)c(C#N)cn2-c2ccccc2OC)cc1,45.3%,48.2%,45.1%,47.9%,83.2%,46.7%,7.39% (active),19.9%,30.5%,16.1%,35.9%,55.9%,76.7%,–,45.6%,33.1%,14.6%,13%,13.5%,–
N#Cc1cccc(/C(N)=N/C(N)=N/c2nc3ccccc3s2)c1,40.4%,43.3%,34.9%,44.2%,81.3%,48.3%,-4.3% (active),6.56% (active),27.7%,26.2%,8.74% (active),35%,62.3%,91.7%,41.6%,36.6%,20.6%,23%,14.3%,–
O=C(O)c1ccc(-n2cc(CNc3cc(F)c(F)c(F)c3)c(-c3cccc(F)c3)n2)cc1,79.6%,65.5%,91.3%,77%,128%,77.4%,99.4%,92.3%,79.8%,80.4%,86.7%,82.8%,107%,95.5%,113%,98.8%,96.1%,102%,90.8%,–
NC(N)=Nc1ccc(Oc2cccc(Nc3ccc(Br)c(C(F)(F)F)c3)c2)cc1,35.6%,25.5%,-21.3% (active),75.2%,54.9%,68.3%,0.698% (active),3.83% (active),9.79% (active),–,-44.1% (active),51.2%,40.3%,39.8%,67.4%,0.582% (active),13.7%,9.28% (active),93.7%,–
COc1cc(/C=C2\C(=O)Nc3cc(Cl)ccc32)ccc1OCc1ccc(F)cc1,99.8%,76.5%,95.9%,79.8%,185%,93.6%,–,–,100%,97.5%,113%,98.7%,98.6%,83.2%,97.2%,72.7%,102%,91.7%,101%,–
CC(=O)C1=C(C)NC(NN)=NC1c1cccc(Cl)c1 (stereo unspecified),112%,96.4%,98.2%,85.9%,152%,99.4%,93.2%,97%,96.8%,96.5%,99.7%,103%,99.4%,104%,102%,97.7%,123%,114%,107%,–
